# This is one part of a sample in which hits are shown more often than they occur.
# BoNT F protease = BoNT F light chain protease inhibition; Multiplex microsphere protease cleavage assay, flow cytometry; AID 588497; 360,000 tested, 0.22% active; inhibition, % at 10 µM; in the data active means inhibition above about 35%, passing the limit was not always enough; inconclusive means no clear call, values can overlap the other calls; further: plate controls were buffer without enzyme for full effect and enzyme alone for no effect
# Bead autofluor = flagged as autofluorescent in microsphere protease counterscreen; compound autofluorescence counterscreen, microsphere flow cytometry; active compounds read high; fluorescence intensity (no concentration beside the values); 360,000 tested, 3.1% active; in the data active means fluorescence intensity above about 16000; inconclusive means no clear call, values can overlap the other calls
# BoNT-A LC inh2 = BoNT A light chain protease inhibition; multiplex microsphere protease substrate cleavage, flow cytometry; inhibition, % at 10 µM; 360,000 tested, 0.17% active; AID 588499; further: plate controls were buffer without enzyme for full effect and enzyme alone for no effect
# TcdB GH inh = inhibitors of Clostridioides difficile toxin B glycohydrolase. TcdB glycohydrolase enzymatic assay, plate reader. 350,000 tested, 0.24% active. P18177. inhibition, % at 9.99 µM; in the data active means inhibition above about 10%
# Anthrax LF inh2 = anthrax lethal factor protease inhibition; multiplex microsphere protease cleavage assay, LF; inhibition, % at 10 µM; 360,000 tested, 0.12% active; further: plate controls were buffer without enzyme for full effect and enzyme alone for no effect
# An asterisk follows results filed as active; u = inconclusive; x = no result given; ! = not active in a repeat. Unless noted, no stated cut-off is given here; in the data, active means inhibition above about 30%; inconclusive means no clear call, values can overlap the other calls; inactive means below that.
SMILES,BoNT F protease,Bead autofluor,BoNT-A LC inh2,TcdB GH inh,Anthrax LF inh2
COc1ccc(C2=NOC3(CC(=O)N(c4ccc(F)cc4)C3=O)C2)c(OC)c1 (stereo unspecified),7,15217,5,x,2
COc1ccc(-n2cnnc2SCc2csc(-c3ccccc3)n2)cc1,-1,22341*,u,x,-3
C/C(=N\NC(=O)c1ccccc1)c1ccc2c(c1)OCO2,4,22585*,0,x,2
CC(=O)c1cccc(NS(=O)(=O)c2cc(OCC(N)=O)c(C)cc2Cl)c1,4,19294*,2,x,-2
C=CCn1c(O)c(C(C)=NCC2CCCO2)c(=O)[nH]c1=O (stereo unspecified),31,3293,10,1,u
Cc1ccc2c(c1)CCCN2C(=O)c1ccc2c(c1)OCO2,-2,23514*,-1,x,-1
COC(=O)c1sccc1NC(=O)c1cc(-c2cc(C)ccc2C)nc2ccccc12,2,21965*,3,1,-3
CC(O)C(NC=C1C(=O)OC(C)(C)OC1=O)C(=O)O (stereo unspecified),-7,3349,-1,0,8
O=C1c2[nH]nc(-c3ccccc3O)c2C(c2cccc(Cl)c2)N1CC1CCCO1 (stereo unspecified),3,22113*,2,x,1
C=CCn1c(C)c(C=C2C(=O)NC(=O)NC2=O)c2ccccc21,u,3438,33*,3,-3
O=C(Nc1cccc(F)c1)N1CCCCN2[C@H](C1)[C@@H](c1ccc(-c3ccccc3F)cc1)[C@@H]2CO,x,x,x,1,x
CCOC(=O)C1=C(C)NC(=O)C(C(N)=O)C12CCCCC2 (stereo unspecified),-3,4653,0,x,-4
CCCCC(c1nc2ccccc2[nH]1)n1c(-c2ccccc2)nc2cc(C)c(C)cc21 (stereo unspecified),-19,6080,-2,2,0
Cc1nnc(-c2cnn(-c3ccccc3)c2N)n1Cc1ccccc1,-2,20987*,-1,x,-3
C[C@H]1CN([C@@H](C)CO)C(=O)Cc2cc(NC(=O)Cc3ccccc3)ccc2O[C@H]1CN(C)Cc1ccc2c(c1)OCO2,x,x,x,-2,x
Cc1ccc(S(=O)(=O)N[C@H]2CC[C@H](CCNC(=O)C3CCCCC3)O[C@@H]2CO)cc1,x,x,x,0,x
Cc1noc(C)c1C(=O)N1CCC(Cc2ccccc2)CC1,1,22708*,u,x,1
O=C(CSc1nnc2scc(-c3ccc(Cl)cc3)n12)NCc1ccc2c(c1)OCO2,1,24173*,-2,2,-1
CCOc1ccccc1N(C(C)=O)S(=O)(=O)c1ccc(Cl)cc1,-2,6992,0,1,-6
CCOC(=O)N1CCN(CC(=O)Nc2c(C(=O)OC)[nH]c3cc(C)ccc23)CC1,-3,23057*,-2,x,0
CCOc1ccc(C(=O)c2ccc(OCC)c(N)c2)cc1N,-2,16397*,0,x,-4
COc1ccc(-c2nn3c(COc4ccccc4)nnc3s2)cc1OC,-3,17330*,-2,x,-4
CN(C)c1ccc(P(=O)(OCc2ccccc2)C(O)c2cccnc2)cc1 (stereo unspecified),1,20409*,0,x,0
CO[C@H]1CN(C)C(=O)c2cc(NS(=O)(=O)c3cccc(F)c3)ccc2OC[C@@H](C)N(Cc2cc(F)ccc2F)C[C@H]1C,x,x,x,2,x
COCCCNC(=O)c1ccc2c(=O)n(C3CCCC3)c(=S)[nH]c2c1,4,18736*,4,x,-3
SMILES,BoNT F protease,Bead autofluor,BoNT-A LC inh2,TcdB GH inh,Anthrax LF inh2
O=C(Nc1ccccc1F)N1C[C@@H]2N[C@H](C1)C2c1ccc(/C=C/c2ccccc2)cc1 (stereo partly specified),x,x,x,0,x
COc1ccccc1-c1nnc2sc(COc3ccccc3)nn12,11,20024*,8,x,-12
CCc1sc(C(=O)N2CCN(S(C)(=O)=O)CC2)cc1Br,0,23583*,-2,1,0
CCc1ccc(N(C(=O)CCC(=O)Nc2cc(C)on2)C(C(=O)NC(C)(C)C)c2ccc(OC)cc2)cc1 (stereo unspecified),35*,3818,-1,3,-6
CC(=O)Nc1ccc(OC(=O)Oc2ccc(NC(C)=O)cc2)cc1,3,3805,2,11*,8
O=c1cc(O)nc(SCc2ccccc2)n1-c1ccccc1,-4,24058*!,-2,x,-4
C[C@H](CO)N1C[C@H](C)[C@@H](CN(C)C(=O)CCC(F)(F)F)OCCCC[C@H](C)Oc2ccc(NC(=O)c3ccccc3)cc2C1=O,x,x,x,-1,x
COC(F)(C(=O)Nc1ccc2c(c1)C(=O)NC2=O)C(F)(F)F (stereo unspecified),2,22859*,1,x,3
C[C@@H]1CN([C@@H](C)CO)C(=O)Cc2cc(NC(=O)Nc3ccc(F)cc3)ccc2O[C@@H]1CN(C)S(=O)(=O)c1cccs1,x,x,x,0,x
CC(C)C(NS(=O)(=O)c1c(Cl)cccc1Cl)C(=O)OCC(=O)c1c[nH]c2ccccc12 (stereo unspecified),-16,4613,58*,x,15
O=C1O[C@H](c2ccccc2)[C@H](c2ccccc2)N2[C@H]1[C@@H](C(=O)N1CCCCCCC1)[C@]1(C(=O)Nc3ccc(C#CCCO)cc31)[C@H]2c1ccc(O)cc1,x,x,x,0,x
Cc1csc(NC(=O)c2nc(-c3ccccc3)n(-c3ccccc3)n2)n1,2,22922*,1,x,1
COc1ccc(NC(=O)Nc2cccc3c2O[C@H](CN(C)C(=O)NC2CCCCC2)[C@H](C)CN([C@@H](C)CO)C3=O)cc1,x,x,x,0,x
Cc1csc(NC(=O)CSc2nnc(-c3ccc(S(=O)(=O)N4CCCC4)cc3)o2)n1,-5,10686,0,-1,-1
COc1ccc(-c2ccc([C@H]3[C@@H](CO)N4C(=O)CNC[C@H]34)cc2)cc1,x,x,x,-1,x
O=C(Nc1cccc(Cl)c1)N[C@H]1CC[C@@H](CCNC(=O)C2CCCCC2)O[C@H]1CO,x,x,x,0,x
O=C(Nc1cccnc1)c1cc(F)c(F)cc1Cl,-7,4323,-1,2,0
Cc1cc(C)nc(NC(N)=NC(C)c2ccccc2)n1 (stereo unspecified),x,x,x,1,x
O=C(c1cnccn1)N1CC(=O)N2[C@H](CO)[C@H](c3ccc(C#CC4CCCC4)cc3)[C@H]2C1,x,x,x,1,x
CC1=C(C(=O)Nc2ccccc2C)C(c2ccc(C)o2)N2C(=O)CSC2=N1 (stereo unspecified),3,20714*,4,0,-8
COc1ccc(NC(=O)Nc2ccc3c(c2)[C@H]2C[C@@H](CC(=O)NCc4ccccn4)O[C@@H](CO)[C@H]2O3)cc1,x,x,x,0,x
Cc1noc(C)c1NC(=O)Nc1ccc2c(c1)C(=O)N([C@@H](C)CO)C[C@@H](C)[C@H](CN(C)S(=O)(=O)c1c(C)noc1C)OCCCC[C@@H](C)O2,x,x,x,1,x
c1ccc(OCc2nnc3sc(-c4cccs4)nn23)cc1,5,3558,1,x,-1
COc1ccc(NC(=O)Nc2cccc3c2O[C@H](CN(C)C(=O)Nc2ccc4c(c2)OCO4)[C@H](C)CN([C@H](C)CO)C3=O)cc1,x,x,x,0,x
CCC(=O)N1C[C@H](O)COC[C@H]2O[C@@H](CC(=O)NCc3cc(F)cc(F)c3)CC[C@@H]21,x,x,x,-6,x

# Screening data: PubChem BioAssay, several laboratories
